Test results: PubChem BioAssay (EPA / NIEHS)
The source made the active and inactive calls. The calls were made as follows: active = hit-call score of the fitted dose curve at least 0.9, where 1 is the maximum; inactive = score below 0.9.

Tests used:
Conditions in all cases: mRNA level, 48 h; actives raise or lower the signal
[1] = read-out: Insulin-like growth factor-binding protein 1 (IGFBP1), IGFBP1 (gene 3484); assay: LTEA_HepaRG_IGFBP1: Life Technologies and Expression Analysis (LTEA) Assay for Insulin-like growth factor-binding protein 1 (IGFBP1) using HepaRG (AID 2283508)
Outline: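 HepaRG, 48 h, 8 conc. (max 100 uM, half-log), duplicates, 0.5% DMSO. Readout: TaqMan qRT-PCR, ACTB/GAPDH/POLR2A normalisation. Fit: bidirectional vs DMSO.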

[2] = read-out: Interleukin 6 (IL6), IL6 (gene 3569); assay: LTEA_HepaRG_IL6: Life Technologies and Expression Analysis (LTEA) Assay for Interleukin 6 (IL6) using HepaRG (AID 2283509)
Outline: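 HepaRG cells exposed in duplicate for 48 h to eight half-log concentrations, top 100 uM, in 0.5% DMSO serum-free induction medium. mRNA measured by qRT-PCR, normalized to ACTB, GAPDH and POLR2A. Bidirectional fit versus DMSO.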

[3] = read-out: Interleukin 6 Receptor (IL6R), IL6R (gene 3570); assay: LTEA_HepaRG_IL6R: Life Technologies and Expression Analysis (LTEA) Assay for Interleukin 6 Receptor (IL6R) using HepaRG (AID 2283510);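 as to AC50: TaqMan qRT-PCR signal normalized to ACTB GAPDH and POLR2A housekeeping genes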
Outline: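 Differentiated human HepaRG cells, plated 48 h then switched to serum-free induction medium, were dosed in duplicate for 48 h at eight half-log concentrations up to 100 uM in 0.5% DMSO. IL6R mRNA quantified by qRT-PCR, normalized to ACTB/GAPDH/POLR2A; bidirectional fit versus DMSO.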

[4] = read-out: Potassium channel subfamily K member 1 (KCNK1), KCNK1 (gene 3775); assay: LTEA_HepaRG_KCNK1: Life Technologies and Expression Analysis (LTEA) Assay for Potassium channel subfamily K member 1 (KCNK1) using HepaRG (AID 2283511)
Outline: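 Differentiated HepaRG cells, 48 h exposure in serum-free induction medium with 0.5% DMSO; 8 concentrations, half-log from 100 uM, duplicate. KCNK1 mRNA by qRT-PCR, normalized to ACTB, GAPDH, POLR2A; bidirectional fit vs DMSO.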

[5] = read-out: Keratin 19 (KRT19), KRT19 (gene 3880); assay: LTEA_HepaRG_KRT19: Life Technologies and Expression Analysis (LTEA) Assay for Keratin 19 (KRT19) using HepaRG (AID 2283512)
Outline: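 Readout is qRT-PCR of KRT19 mRNA, normalized to ACTB, GAPDH and POLR2A, from HepaRG cells treated 48 h with eight-point half-log dilutions topping at 100 uM. Activity in either direction is scored relative to 0.5% DMSO vehicle.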

[6] = read-out: JUN Transcription Factor, JUN (gene 3725); assay: LTEA_HepaRG_JUN: Life Technologies and Expression Analysis (LTEA) Assay for JUN Transcription Factor using HepaRG (AID 2283513)
Outline: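 Differentiated HepaRG cells were exposed to chemicals for 48 h in serum-free induction medium, 8 concentrations from 100 uM in half-log steps, 0.5% DMSO vehicle, in duplicate. JUN mRNA was quantified by TaqMan qRT-PCR, normalized to ACTB, GAPDH, POLR2A.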

[7] = read-out: Lipase C (LIPC), LIPC (gene 3990); assay: LTEA_HepaRG_LIPC: Life Technologies and Expression Analysis (LTEA) Assay for Lipase C (LIPC) using HepaRG (AID 2283514)
Outline: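 HepaRG cells, 48 h after plating, treated in duplicate for 48 h in serum-free induction medium over 8 half-log concentrations from 100 uM, 0.5% DMSO. LIPC mRNA by TaqMan qRT-PCR normalized to ACTB/GAPDH/POLR2A; bidirectional fit versus DMSO.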

[8] = read-out: Lipoprotein lipase (LPL), LPL (gene 4023); assay: LTEA_HepaRG_LPL: Life Technologies and Expression Analysis (LTEA) Assay for Lipoprotein lipase (LPL) using HepaRG (AID 2283515)
Outline: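 Differentiated HepaRG cells, plated 48 h, then exposed 48 h in serum-free induction medium to 8 concentrations (top 100 uM, half-log steps) in 0.5% DMSO, duplicate. LPL mRNA measured by qRT-PCR, normalized to ACTB, GAPDH and POLR2A.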

[9] = read-out: matrix metalloproteinase-10 (MMP10), MMP10 (gene 4319); assay: LTEA_HepaRG_MMP10: Life Technologies and Expression Analysis (LTEA) Assay for matrix metalloproteinase-10 (MMP10) using HepaRG (AID 2283517)
Outline: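 Differentiated HepaRG cells in serum-free induction medium exposed 48 h in duplicate to 8-point half-log series up to 100 uM in 0.5% DMSO. mRNA quantified by qRT-PCR, normalised to ACTB, GAPDH, POLR2A; bidirectional fit versus DMSO.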

MYC, MYC (gene 4609) = assay: LTEA_HepaRG_MYC: Life Technologies and Expression Analysis (LTEA) Assay for MYC using HepaRG (AID 2283518)
Outline: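 Expression changes were scored by TaqMan qRT-PCR with ACTB, GAPDH and POLR2A normalization. Cultures in serum-free induction medium received duplicate 8-point concentration series, highest 100 uM, for 48 h; DMSO (0.5%) served as baseline.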

[10] = read-out: matrix metalloproteinase-3 (MMP3), MMP3 (gene 4314); assay: LTEA_HepaRG_MMP3: Life Technologies and Expression Analysis (LTEA) Assay for matrix metalloproteinase-3 (MMP3) using HepaRG (AID 2283519)
Outline: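 HepaRG cells (~100,000/well) in serum-free induction medium were dosed in duplicate for 48 h with an 8-point half-log series from 100 uM, 0.5% DMSO. MMP3 mRNA was quantified by Fluidigm TaqMan qRT-PCR, normalized to three housekeeping genes.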

[11] = read-out: Paternally Expressed 10 (PEG10), PEG10 (gene 23089); assay: LTEA_HepaRG_PEG10: Life Technologies and Expression Analysis (LTEA) Assay for Paternally Expressed 10 (PEG10) using HepaRG (AID 2283520)
Outline: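 Differentiated HepaRG cells, plated 48 h then switched to serum-free induction medium, were exposed in duplicate for 48 h to eight half-log concentrations topping at 100 uM in 0.5% DMSO. PEG10 mRNA was quantified by TaqMan qRT-PCR, normalised to ACTB, GAPDH and POLR2A.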

[12] = read-out: Nuclear factor NF-kappa-B p105 subunit (Homo sapiens) (UniProt P19838); assay: LTEA_HepaRG_NFKB1: Life Technologies and Expression Analysis (LTEA) Assay for Nuclear Factor Kappa B Subunit 1 (NFKB1) using HepaRG (AID 2283521)
Outline: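 Human HepaRG cells receive eight half-log concentrations, highest 100 uM, for 48 h. NFKB1 expression is then quantified by qRT-PCR and analysed for up- or down-regulation relative to 0.5% DMSO vehicle.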

[13] = read-out: Protein phosphatase 2A (PPP2R4), PTPA (gene 5524); assay: LTEA_HepaRG_PPP2R4: Life Technologies and Expression Analysis (LTEA) Assay for Protein phosphatase 2A (PPP2R4) using HepaRG (AID 2283522)
Outline: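 Differentiated HepaRG cells in serum-free induction medium were exposed in duplicate for 48 h to eight concentrations, top 100 uM with half-log dilutions, in 0.5% DMSO. PPP2R4 mRNA was quantified by TaqMan qRT-PCR, normalized to ACTB, GAPDH and POLR2A.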

[14] = read-out: Phosphatase and tensin (PTEN), PTEN (gene 5728); assay: LTEA_HepaRG_PTEN: Life Technologies and Expression Analysis (LTEA) Assay for Phosphatase and tensin (PTEN) using HepaRG (AID 2283523)
Outline: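 HepaRG cells, 48 h after plating, exposed in duplicate for 48 h in serum-free induction medium to 8 half-log concentrations up to 100 uM (0.5% DMSO). PTEN mRNA by qRT-PCR, normalized to ACTB, GAPDH, POLR2A; bidirectional fit versus DMSO.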

[15] = read-out: solute carrier (SLC22A1), SLC22A1 (gene 6580); assay: LTEA_HepaRG_SLC22A1: Life Technologies and Expression Analysis (LTEA) Assay for solute carrier (SLC22A1) using HepaRG (AID 2283524)
Outline: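 Differentiated human HepaRG cells in serum-free induction medium, exposed 48 h in duplicate to 8-point half-log series from 100 µM top in 0.5% DMSO. SLC22A1 mRNA by TaqMan qRT-PCR normalized to ACTB, GAPDH, POLR2A; bidirectional fit versus DMSO.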

[16] = read-out: Pyruvate Dehydrogenase Kinase 4 (PDK4), PDK4 (gene 5166); assay: LTEA_HepaRG_PDK4: Life Technologies and Expression Analysis (LTEA) Assay for Pyruvate Dehydrogenase Kinase 4 (PDK4) using HepaRG (AID 2283525)
Outline: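 HepaRG cells plated 48 h, then switched to serum-free induction medium and exposed in duplicate for 48 h to 8 half-log concentrations from 100 uM in 0.5% DMSO. PDK4 mRNA measured by qRT-PCR, normalized to ACTB, GAPDH and POLR2A; bidirectional fit versus DMSO.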

[17] = read-out: NAD(P)H dehydrogenase [quinone] 1 (NQO1), NQO1 (gene 1728); assay: LTEA_HepaRG_NQO1: Life Technologies and Expression Analysis (LTEA) Assay for NAD(P)H dehydrogenase [quinone] 1 (NQO1) using HepaRG (AID 2283526)
Outline: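 Differentiated HepaRG cells, plated 48 h and then switched to serum-free induction medium, were exposed in duplicate for 48 h to 8-point half-log concentrations up to 100 uM in 0.5% DMSO. mRNA measured by qRT-PCR, normalized to ACTB, GAPDH, POLR2A; bidirectional fit versus DMSO.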

[18] = read-out: Nuclear factor erythroid 2-related factor 2 (Homo sapiens) (UniProt Q16236); assay: LTEA_HepaRG_NFE2L2: Life Technologies and Expression Analysis (LTEA) Assay for Nuclear factor erythroid 2-related factor 2 (NFE2L2) Transcription Factor using HepaRG (AID 2283527)
Outline: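 Differentiated human HepaRG cells, serum-free induction medium, exposed 48 h in duplicate to eight half-log concentrations up to 100 uM in 0.5% DMSO. NFE2L2 mRNA by Fluidigm TaqMan qRT-PCR, normalised to ACTB, GAPDH, POLR2A; bidirectional change versus DMSO.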

[19] = read-out: MicroRNA 122 (MIR122), gene 406906; assay: LTEA_HepaRG_MIR122: Life Technologies and Expression Analysis (LTEA) Assay for MicroRNA 122 (MIR122) using HepaRG (AID 2283516); also: the transcript read is the microRNA miR-122
Outline: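 Differentiated human HepaRG cells were exposed 48 h in serum-free induction medium to eight half-log concentrations (top 100 uM, 0.5% DMSO). Transcript level was measured by TaqMan qRT-PCR, normalized to ACTB, GAPDH and POLR2A, and fitted bidirectionally versus DMSO.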

Measured: AC50

Chain of Nuclear factor erythroid 2-related factor 2 (Homo sapiens) (Q16236 whole entry, looked up): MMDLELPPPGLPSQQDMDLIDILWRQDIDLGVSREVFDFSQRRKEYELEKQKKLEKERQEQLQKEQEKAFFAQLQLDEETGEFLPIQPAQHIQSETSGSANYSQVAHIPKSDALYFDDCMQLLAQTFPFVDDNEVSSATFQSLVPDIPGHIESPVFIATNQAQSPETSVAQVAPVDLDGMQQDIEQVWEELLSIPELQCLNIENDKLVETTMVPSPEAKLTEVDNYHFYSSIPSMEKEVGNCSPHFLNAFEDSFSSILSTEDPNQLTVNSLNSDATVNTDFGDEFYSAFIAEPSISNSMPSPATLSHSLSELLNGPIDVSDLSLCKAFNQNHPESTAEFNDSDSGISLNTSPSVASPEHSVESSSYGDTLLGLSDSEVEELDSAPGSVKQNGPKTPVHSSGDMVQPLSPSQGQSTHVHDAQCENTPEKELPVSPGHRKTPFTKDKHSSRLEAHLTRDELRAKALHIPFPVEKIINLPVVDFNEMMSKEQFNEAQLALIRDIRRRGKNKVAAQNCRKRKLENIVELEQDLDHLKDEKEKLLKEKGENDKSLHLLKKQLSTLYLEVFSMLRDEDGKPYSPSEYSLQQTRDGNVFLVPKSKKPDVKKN
Chain of Nuclear factor NF-kappa-B p105 subunit (Homo sapiens) (P19838 whole entry, looked up): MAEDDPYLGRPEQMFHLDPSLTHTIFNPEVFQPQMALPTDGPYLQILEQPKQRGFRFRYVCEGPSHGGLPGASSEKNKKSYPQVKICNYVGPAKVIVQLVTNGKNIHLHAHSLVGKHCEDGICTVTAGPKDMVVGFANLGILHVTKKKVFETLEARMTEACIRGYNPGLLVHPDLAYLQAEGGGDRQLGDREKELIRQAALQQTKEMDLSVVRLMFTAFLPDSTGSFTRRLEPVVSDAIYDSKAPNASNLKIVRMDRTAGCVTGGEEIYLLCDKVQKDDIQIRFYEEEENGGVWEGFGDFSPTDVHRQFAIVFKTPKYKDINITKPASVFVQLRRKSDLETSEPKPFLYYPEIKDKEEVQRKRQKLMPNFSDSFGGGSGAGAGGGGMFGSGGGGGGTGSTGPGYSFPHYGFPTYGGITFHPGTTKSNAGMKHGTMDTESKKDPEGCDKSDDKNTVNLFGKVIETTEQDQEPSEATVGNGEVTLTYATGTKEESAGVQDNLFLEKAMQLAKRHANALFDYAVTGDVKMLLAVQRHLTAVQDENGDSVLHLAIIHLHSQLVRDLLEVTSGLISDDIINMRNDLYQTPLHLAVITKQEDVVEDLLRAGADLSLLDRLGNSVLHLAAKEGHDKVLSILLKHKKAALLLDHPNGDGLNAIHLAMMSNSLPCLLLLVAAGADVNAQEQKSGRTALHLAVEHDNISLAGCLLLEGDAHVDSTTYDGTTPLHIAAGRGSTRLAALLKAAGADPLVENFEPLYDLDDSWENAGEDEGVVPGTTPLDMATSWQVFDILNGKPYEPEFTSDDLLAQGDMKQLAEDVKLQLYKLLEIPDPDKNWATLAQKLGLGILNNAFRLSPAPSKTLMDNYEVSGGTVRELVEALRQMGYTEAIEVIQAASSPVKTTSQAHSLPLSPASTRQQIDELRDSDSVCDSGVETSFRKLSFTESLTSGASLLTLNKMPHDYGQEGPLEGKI

Cc1cccc(C)c1O
not listed: [19]
inactive: all other assays above

Cc1ccc(C)c(O)c1C
not listed: [1] | [19]
inactive: all other assays above

Nc1ccc(S(=O)(=O)c2ccc(N)cc2)cc1
active: [12] 0.353 µM
not listed: [1] | [17] | [19]
inactive: all other assays above

CC(=O)OCCOCCOCCOC(C)=O
not listed: [1] | [12]
inactive: all other assays above

CCCCN(CCCC)CCCC
not listed: [1] | [17] | [19]
inactive: all other assays above

CCCCCCOCCO
not listed: [1] | [17] | [19]
inactive: all other assays above

NC(=O)Cn1c(=O)cc(CCN2CCN(c3nccc4sccc34)CC2)c2ccc(F)cc21
active: [7] 50 µM | [8] 50 µM | [11] 50 µM
not listed: [1] | [18] | [19]
inactive: all other assays above

CCCCCCCCCCCCCCCCCC(=O)O
not listed: [1] | [16] | [19]
inactive: all other assays above

Cc1ccc(N(C)C)cc1
not listed: [1] | [17] | [19]
inactive: all other assays above

Cc1nc(-c2ccc3c(c2)CCN(CCC2CCC(NC(=O)/C=C/c4ccc(F)cc4)CC2)CC3)no1 (centres undefined)
not listed: [1] | [19]
inactive: all other assays above

C[Si]1(C)O[Si](C)(C)O[Si](C)(C)O[Si](C)(C)O1
not listed: [1] | [17]
inactive: all other assays above

Nc1ccccc1N
active: [3] 72.3 µM | [5] 3.62 µM | [7] 62.7 µM | [8] 50 µM | MYC, MYC (gene 4609) 7.08 µM | [10] 81.8 µM | [11] 64.8 µM | [13] 77.5 µM | [14] 67.4 µM | [15] 62.4 µM | [16] 81.8 µM
inactive: [2] | [4] | [6] | [9] | [12] | [18]

NS(=O)(=O)c1cc2c(cc1Cl)NCNS2(=O)=O
not listed: [1] | [12] | [17] | [19]
inactive: all other assays above

COc1cc(S(=O)(=O)O)c(C)cc1N=Nc1c(O)ccc2cc(S(=O)(=O)O)ccc12
not listed: [1] | [12] | [17] | [18]
inactive: all other assays above

CN[C@H]1CC[C@@H](c2ccc(Cl)c(Cl)c2)c2ccc(S(N)(=O)=O)cc21
inactive: [4] | MYC, MYC (gene 4609) | [11] | [14]
active: [2] 77.4 µM | [3] 50 µM | [5] 10.9 µM | [6] 94.5 µM | [7] 15.8 µM | [8] 11.9 µM | [9] 66.4 µM | [10] 84.1 µM | [12] 81.4 µM | [13] 84.5 µM | [15] 22.4 µM | [16] 83 µM | [18] 81.5 µM
